Data reported in ChEMBL document CHEMBL3988442, “University of Dundee, Small-Polar-MMV Screening Library” (2021).
For some assays here: Results with a measured potency or affinity are listed apart.

Experiments:
Parameters in all cases: scale not given: direction of the effect not stated beside the values
[1] = target: Protein translocase subunit SecA (Escherichia coli (strain K12)) (UniProt P10408); assay: Assay to Identify E. coli SecA ATPase Inhibitors; format: functional; conditions: 30 µM
[2] = target: T1, Ubiquitin-activating enzyme e1, putative (Leishmania donovani (strain BPK282A1)) (UniProt E9BSI1); assay: Leishmania donovani Ubiquitin Activating Enzyme (LdE1); format: functional; conditions: 30 µM
T1 sequence (whole entry): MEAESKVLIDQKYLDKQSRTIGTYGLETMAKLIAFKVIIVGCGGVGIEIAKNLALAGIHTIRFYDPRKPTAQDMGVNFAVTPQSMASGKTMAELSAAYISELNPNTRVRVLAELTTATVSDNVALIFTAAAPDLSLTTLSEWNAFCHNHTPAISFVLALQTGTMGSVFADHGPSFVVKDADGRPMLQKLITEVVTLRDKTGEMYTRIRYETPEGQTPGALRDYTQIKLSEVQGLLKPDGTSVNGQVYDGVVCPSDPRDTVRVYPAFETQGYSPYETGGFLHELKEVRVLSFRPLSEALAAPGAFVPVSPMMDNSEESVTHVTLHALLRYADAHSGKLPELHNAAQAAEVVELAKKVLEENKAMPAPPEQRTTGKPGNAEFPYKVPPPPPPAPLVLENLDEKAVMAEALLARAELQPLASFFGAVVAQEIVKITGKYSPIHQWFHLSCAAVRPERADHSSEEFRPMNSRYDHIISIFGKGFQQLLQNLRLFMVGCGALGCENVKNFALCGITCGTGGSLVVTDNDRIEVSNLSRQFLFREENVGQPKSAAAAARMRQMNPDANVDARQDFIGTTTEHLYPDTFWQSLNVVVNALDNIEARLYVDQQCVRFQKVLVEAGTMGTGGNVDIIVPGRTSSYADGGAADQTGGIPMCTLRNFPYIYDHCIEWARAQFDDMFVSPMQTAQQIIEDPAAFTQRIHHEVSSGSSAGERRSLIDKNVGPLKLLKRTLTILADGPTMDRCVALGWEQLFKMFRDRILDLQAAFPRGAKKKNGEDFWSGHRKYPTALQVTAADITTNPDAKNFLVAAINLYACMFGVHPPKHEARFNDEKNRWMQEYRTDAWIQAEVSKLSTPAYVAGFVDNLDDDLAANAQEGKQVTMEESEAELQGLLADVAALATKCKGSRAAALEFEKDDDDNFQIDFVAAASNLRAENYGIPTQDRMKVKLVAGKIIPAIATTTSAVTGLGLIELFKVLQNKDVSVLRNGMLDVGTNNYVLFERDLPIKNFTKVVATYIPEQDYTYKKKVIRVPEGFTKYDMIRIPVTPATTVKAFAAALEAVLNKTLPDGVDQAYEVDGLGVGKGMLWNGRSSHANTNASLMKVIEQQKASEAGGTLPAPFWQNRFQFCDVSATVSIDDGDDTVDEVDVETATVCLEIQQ

[3] = target: AMP-activated protein kinase, AMPK (Homo sapiens) (UniProt P54646+O43741+P54619+Q9UGJ0+Q9Y478+Q13131+Q9UGI9); assay: AMP-dependent Kinase enzyme assay. An in vitro enzyme assay that detects ADP turnover that is directly proportional to AMPK activity. This uses naive AMPK that is activated during the assay with MK-8722; format: functional; conditions: 30 µM
[4] = target: Sialic acid-binding Ig-like lectin 9 (Homo sapiens) (UniProt Q9Y336); assay: Hs-Siglec9 ALPHAscreen SOP 20170721; conditions: 10 µM
Trypanosoma cruzi = assay: Trypanosoma cruzi phosphomannomutase and mannose-1-phosphate guanylyltransferase assay; format: functional; conditions: 10 µM
[5] = target: T2, Arginase-2, mitochondrial (Homo sapiens) (UniProt P78540); assay: in vitro enzyme assay to detect the production of urea directly proportional to the activity of Arginase II; format: functional; conditions: 33.3 µM; further: in the data most compounds retested in dose-response had high values
T2 sequence (whole entry): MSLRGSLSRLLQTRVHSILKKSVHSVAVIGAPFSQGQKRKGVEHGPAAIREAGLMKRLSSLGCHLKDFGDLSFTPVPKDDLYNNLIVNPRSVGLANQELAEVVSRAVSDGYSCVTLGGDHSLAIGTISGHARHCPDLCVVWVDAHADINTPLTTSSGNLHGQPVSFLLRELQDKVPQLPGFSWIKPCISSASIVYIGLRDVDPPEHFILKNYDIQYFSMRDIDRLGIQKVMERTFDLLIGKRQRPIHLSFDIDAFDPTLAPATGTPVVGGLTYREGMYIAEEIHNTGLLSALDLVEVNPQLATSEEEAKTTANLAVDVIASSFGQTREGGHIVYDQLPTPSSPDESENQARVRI

[6] = target: T3, Proteasome subunit beta (Trypanosoma cruzi) (UniProt O96673); assay: Trypanosoma cruzi proteasome chymotrypsin-like activity (TcProtChymo) assay.; further: in the data most compounds retested in dose-response had high values; format: functional; conditions: 9.37 µM
T3 sequence (whole entry): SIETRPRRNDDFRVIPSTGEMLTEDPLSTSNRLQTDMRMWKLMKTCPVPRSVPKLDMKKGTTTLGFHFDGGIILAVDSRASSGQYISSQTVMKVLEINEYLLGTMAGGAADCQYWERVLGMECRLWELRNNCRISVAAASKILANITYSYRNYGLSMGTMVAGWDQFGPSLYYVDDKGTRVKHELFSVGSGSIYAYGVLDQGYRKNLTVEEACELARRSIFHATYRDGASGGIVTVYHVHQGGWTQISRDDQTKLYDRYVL

Homo sapiens = species: Homo sapiens; assay: To identify inhibition of the IFN signalling (Jak-Stat) pathway via expression of an eGFP reporter gene under the control of an IFN-stimulated response element (ISRE) containing MxA promoter.; format: functional; conditions: 30 µM
[7] = target: T4, Tyrosyl-tRNA synthetase, putative (Trypanosoma cruzi (strain CL Brener)) (UniProt Q4DSP6); assay: Trypanosoma cruzi tyrosyl tRNA synthetase (TcYRS) _High Tyrosine SOP; format: functional; conditions: 30 µM; further: in the data most compounds retested in dose-response had high values
T4 sequence (whole entry): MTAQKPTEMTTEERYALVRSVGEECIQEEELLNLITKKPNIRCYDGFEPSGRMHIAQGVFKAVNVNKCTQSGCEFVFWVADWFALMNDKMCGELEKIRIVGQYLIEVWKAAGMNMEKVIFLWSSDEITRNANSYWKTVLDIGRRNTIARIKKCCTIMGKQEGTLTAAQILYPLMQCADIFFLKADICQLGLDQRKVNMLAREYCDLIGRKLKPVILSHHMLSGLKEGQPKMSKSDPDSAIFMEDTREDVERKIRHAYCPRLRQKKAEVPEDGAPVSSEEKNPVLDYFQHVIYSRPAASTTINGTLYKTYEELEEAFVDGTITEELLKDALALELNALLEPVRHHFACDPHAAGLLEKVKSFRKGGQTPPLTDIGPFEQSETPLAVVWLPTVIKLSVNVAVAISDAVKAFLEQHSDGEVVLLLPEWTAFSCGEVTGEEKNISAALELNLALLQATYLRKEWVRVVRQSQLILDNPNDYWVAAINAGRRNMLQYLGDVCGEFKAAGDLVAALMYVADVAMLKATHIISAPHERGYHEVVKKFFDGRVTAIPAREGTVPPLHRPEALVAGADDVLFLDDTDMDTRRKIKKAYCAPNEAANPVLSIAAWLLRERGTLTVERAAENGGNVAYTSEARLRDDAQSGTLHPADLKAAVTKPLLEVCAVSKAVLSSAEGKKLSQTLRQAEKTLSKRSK

[8] = target: T4, Tyrosyl-tRNA synthetase, putative (Trypanosoma cruzi (strain CL Brener)); assay: Trypanosoma cruzi tyrosyl tRNA synthetase (TcYRS) SOP; format: functional; conditions: 30 µM
[9] = target: Chromo domain-containing protein 1 (Saccharomyces cerevisiae (strain ATCC 204508 / S288c) (Baker's yeast)) (UniProt P32657); assay: ScCHD-1 Enzyme Inhibition Assay; format: functional; conditions: 30 µM; further: in the data most compounds retested in dose-response had high values
Chain of Chromo domain-containing protein 1 (Saccharomyces cerevisiae (strain ATCC 204508 / S288c) (Baker's yeast)) (P32657 whole entry, the tested form may be a part): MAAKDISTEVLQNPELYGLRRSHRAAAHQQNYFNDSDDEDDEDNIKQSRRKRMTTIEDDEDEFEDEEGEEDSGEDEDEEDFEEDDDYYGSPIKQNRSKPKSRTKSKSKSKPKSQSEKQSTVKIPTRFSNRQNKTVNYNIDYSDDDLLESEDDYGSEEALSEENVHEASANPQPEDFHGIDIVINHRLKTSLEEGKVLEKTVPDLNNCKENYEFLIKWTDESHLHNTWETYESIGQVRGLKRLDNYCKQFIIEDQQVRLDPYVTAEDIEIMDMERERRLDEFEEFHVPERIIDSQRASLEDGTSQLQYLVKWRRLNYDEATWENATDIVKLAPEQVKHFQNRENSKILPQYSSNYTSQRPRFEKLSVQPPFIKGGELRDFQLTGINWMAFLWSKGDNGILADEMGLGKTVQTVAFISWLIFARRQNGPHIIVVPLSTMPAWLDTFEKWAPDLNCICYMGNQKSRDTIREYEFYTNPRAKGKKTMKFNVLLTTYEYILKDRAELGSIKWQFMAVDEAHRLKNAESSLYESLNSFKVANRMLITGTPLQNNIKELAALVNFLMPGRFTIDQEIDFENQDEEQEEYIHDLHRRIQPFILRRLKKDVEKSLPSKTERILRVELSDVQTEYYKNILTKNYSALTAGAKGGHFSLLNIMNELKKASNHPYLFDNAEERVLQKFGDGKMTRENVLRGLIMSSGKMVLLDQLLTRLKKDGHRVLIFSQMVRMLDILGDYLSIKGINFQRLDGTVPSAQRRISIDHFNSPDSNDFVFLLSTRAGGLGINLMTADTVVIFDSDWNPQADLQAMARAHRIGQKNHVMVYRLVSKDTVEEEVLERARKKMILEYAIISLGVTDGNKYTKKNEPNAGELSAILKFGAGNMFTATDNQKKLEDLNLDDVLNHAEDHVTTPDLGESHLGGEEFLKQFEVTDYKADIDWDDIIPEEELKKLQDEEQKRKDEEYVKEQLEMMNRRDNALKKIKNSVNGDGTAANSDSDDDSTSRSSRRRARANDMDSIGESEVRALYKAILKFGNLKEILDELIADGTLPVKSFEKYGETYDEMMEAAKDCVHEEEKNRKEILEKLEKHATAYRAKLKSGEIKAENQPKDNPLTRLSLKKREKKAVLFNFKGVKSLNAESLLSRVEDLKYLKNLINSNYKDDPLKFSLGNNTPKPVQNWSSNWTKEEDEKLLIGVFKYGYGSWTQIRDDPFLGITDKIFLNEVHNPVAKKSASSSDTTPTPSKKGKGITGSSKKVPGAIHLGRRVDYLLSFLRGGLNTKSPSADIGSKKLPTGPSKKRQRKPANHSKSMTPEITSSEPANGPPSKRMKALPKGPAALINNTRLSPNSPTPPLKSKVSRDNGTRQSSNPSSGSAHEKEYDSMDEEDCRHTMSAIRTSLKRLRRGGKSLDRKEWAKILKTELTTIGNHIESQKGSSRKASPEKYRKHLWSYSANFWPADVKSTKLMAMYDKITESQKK

Chain of Protein translocase subunit SecA (Escherichia coli (strain K12)) (P10408 whole entry): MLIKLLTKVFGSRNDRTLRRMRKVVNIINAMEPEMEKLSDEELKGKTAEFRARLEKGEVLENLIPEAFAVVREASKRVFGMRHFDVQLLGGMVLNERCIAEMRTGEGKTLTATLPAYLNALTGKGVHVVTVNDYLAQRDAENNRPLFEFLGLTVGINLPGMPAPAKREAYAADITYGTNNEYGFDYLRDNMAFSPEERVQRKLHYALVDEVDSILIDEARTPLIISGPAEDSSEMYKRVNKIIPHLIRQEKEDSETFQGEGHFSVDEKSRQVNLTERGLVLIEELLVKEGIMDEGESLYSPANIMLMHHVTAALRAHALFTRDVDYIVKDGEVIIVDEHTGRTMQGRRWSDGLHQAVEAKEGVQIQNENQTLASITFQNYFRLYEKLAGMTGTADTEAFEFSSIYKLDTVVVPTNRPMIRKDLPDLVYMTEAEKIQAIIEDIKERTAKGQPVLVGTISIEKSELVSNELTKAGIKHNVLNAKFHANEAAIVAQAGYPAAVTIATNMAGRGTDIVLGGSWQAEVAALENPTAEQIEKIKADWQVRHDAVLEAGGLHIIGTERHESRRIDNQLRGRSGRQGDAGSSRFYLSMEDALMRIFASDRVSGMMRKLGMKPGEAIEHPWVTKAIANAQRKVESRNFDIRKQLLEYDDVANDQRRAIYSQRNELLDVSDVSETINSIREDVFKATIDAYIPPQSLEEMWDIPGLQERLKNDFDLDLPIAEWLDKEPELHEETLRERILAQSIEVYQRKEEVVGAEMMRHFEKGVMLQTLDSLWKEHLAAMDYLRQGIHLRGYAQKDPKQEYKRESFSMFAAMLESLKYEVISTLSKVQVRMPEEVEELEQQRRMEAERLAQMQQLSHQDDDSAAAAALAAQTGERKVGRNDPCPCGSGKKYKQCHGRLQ
Chain of Sialic acid-binding Ig-like lectin 9 (Homo sapiens) (Q9Y336 whole entry): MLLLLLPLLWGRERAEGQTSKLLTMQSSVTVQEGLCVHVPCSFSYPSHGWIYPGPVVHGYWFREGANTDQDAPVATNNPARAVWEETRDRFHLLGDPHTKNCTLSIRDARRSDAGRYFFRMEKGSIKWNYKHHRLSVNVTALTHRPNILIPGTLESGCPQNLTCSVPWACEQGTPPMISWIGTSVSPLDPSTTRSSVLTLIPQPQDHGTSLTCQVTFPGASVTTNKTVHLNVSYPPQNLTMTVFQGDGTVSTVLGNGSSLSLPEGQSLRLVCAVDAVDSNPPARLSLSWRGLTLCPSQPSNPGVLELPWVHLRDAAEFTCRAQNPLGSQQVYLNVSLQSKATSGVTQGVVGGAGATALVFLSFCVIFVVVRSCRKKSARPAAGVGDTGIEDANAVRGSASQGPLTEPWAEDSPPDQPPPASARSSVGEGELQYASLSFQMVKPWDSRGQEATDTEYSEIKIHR

SMILES | Percent Effect [1] [%] | Percent Effect [2] [%] | Percent Effect [3] [%] | Percent Effect [4] [%] | Percent Effect (Trypanosoma cruzi) [%] | Percent Effect [5] [%] | Percent Effect [6] [%] | Percent Effect (Homo sapiens) [%] | Percent Effect [7] [%] | Percent Effect [8] [%] | Percent Effect [9] [%]
COCCO[C@@H]1CCN(Cc2csc(C)n2)[C@H]1Cc1ccccc1 | -2.84 | -5.41 | -0.151 | -7.92 | -3.03 | -1.24 | -1.29 | 8.8 | 1.07 | -1.24 | -1.36
CC(C)CCn1c(=O)nc2n1C(=O)N(c1ccc(F)cc1)C2 | -5.09 | -2.63 | 10.5 | -4.96 | -1.46 | -10.7 | 12.4 | 13.5 | -2.13 | -10.4 | 15.2
COc1cc(C)sc1C(=O)N1CCC(Nc2cccnc2)CC1 | -6.41 | -121 | 0.841 | 37.6 | 3.17 | 3.19 | 3 | 5.06 | 8.33 | 11.1 | 0.713
Cc1cc(C(=O)NCC2COCc3c(C)nnn3C2)no1 (stereo not given) | -6.44 | 2.6 | -3 | 3.99 | -0.295 | -9.65 | 7.65 | -19 | 2.15 | 11.1 | -0.439
O=C(c1cccnc1)N1CCc2ncnc(C3CCOC3)c2CC1 (stereo not given) | 0.619 | 10.7 | 5.98 | -10.8 | -5.71 | 3.5 | 10.8 | 2.86 | 4.25 | 11.5 | 3.31
Cc1n[nH]c(C2CN(C(=O)c3cc(C4CC4)[nH]n3)CCO2)n1 (stereo not given) | -3.77 | 13 | 3.73 | 15.3 | -0.0979 | 0.632 | 9.78 | -11 | 5.71 | 11.8 | -11.2
Cc1cc(CN2CCc3nn(C(C)C)c(=O)cc3C2)no1 | -6.46 | 0 | -5.64 | 2.16 | -0.781 | 0.833 | 14.1 | -0.957 | 7.92 | 8.54 | -7.52
CCC1(CO)CCCN(c2ncccc2C#N)C1 (stereo not given) | -4.07 | -5.41 | -0.35 | 5.12 | -1.74 | -3.81 | -0.69 | 19.1 | -1.59 | 0 | -3.09
COCCN(C)CC(=O)N1C[C@H]2CC[C@@H]1CN(C(=O)c1ccncc1)C2 | -4.1 | 5.33 | -2.28 | 3.27 | -5.75 | 1.56 | 17.1 | 27.7 | 6.01 | 13.6 | -5.9
O=C(NCCCNC(=O)c1cccc(O)c1)Nc1ccc(F)cc1F | -7.43 | 18.4 | 7.05 | -5.18 | 2.24 | -3.55 | 12.9 | 3.94 | 2.13 | 15.6 | -5.87
